# Data from PubChem BioAssay (NCI).
# This is part of a sample that, as a whole, favours compounds with a hit. Of some 83,000 tested, about 20% had one in any assay.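 Interpretation: 100, growth as untreated; towards 0, rising growth inhibition; 0, no net growth; 0 to -100, cell death. Compounds scoring below 10 were considered active.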 Unmarked numbers belong to inactive results. The source made the active and inactive calls.
# What was measured:
# Assay in all cases: NCI-60 one-dose screen, 48 h (100 = growth as untreated, 0 = no growth, -100 = all killed)
# Conditions in all cases: 10 µM unless noted
# SR leukemia = tested on: SR leukemia
# RPMI-8226 leukemia = tested on: RPMI-8226 leukemia
# OVCAR-8 ovarian = tested on: OVCAR-8 ovarian
# OVCAR-5 ovarian = tested on: OVCAR-5 ovarian
# OVCAR-4 ovarian = tested on: OVCAR-4 ovarian
# IGROV1 ovarian = tested on: IGROV1 ovarian
# OVCAR-3 ovarian = tested on: OVCAR-3 ovarian
# HS 578T breast = tested on: HS 578T breast
# NCI/ADR-RES ovarian = tested on: NCI/ADR-RES ovarian
# T-47D breast = tested on: T-47D breast
# BT-549 breast = tested on: BT-549 breast
# MDA-MB-435 melanoma = tested on: MDA-MB-435 melanoma
# SW-620 colon = tested on: SW-620 colon
# MCF7 breast = tested on: MCF7 breast
# HCT-116 colon = tested on: HCT-116 colon
# HCC-2998 colon = tested on: HCC-2998 colon
# KM12 colon = tested on: KM12 colon
# SK-OV-3 ovarian = tested on: SK-OV-3 ovarian
SMILES,growth (SR leukemia),growth (RPMI-8226 leukemia),growth (OVCAR-8 ovarian),growth (OVCAR-5 ovarian),growth (OVCAR-4 ovarian),growth (IGROV1 ovarian),growth (OVCAR-3 ovarian),growth (HS 578T breast),growth (NCI/ADR-RES ovarian),growth (T-47D breast),growth (BT-549 breast),growth (MDA-MB-435 melanoma),growth (SW-620 colon),growth (MCF7 breast),growth (HCT-116 colon),growth (HCC-2998 colon),growth (KM12 colon),growth (SK-OV-3 ovarian)
CCCCOC(=O)c1cc(O)c(O)c(O)c1,44.5%,59.2%,68.6%,92.2%,58.9%,55.6%,61.8%,86.4%,74.4%,61%,67.4%,74.8%,80.2%,84.9%,64.9%,92.5%,69%,
Cc1nn(-c2ccccc2)c2nc3c(nc12)C1=NCCN1C(c1ccc(Cl)cc1)N3 (centres undefined),6.3% (active),45.6%,87.5%,91%,,88.8%,95.4%,60.7%,98.6%,75.1%,98.3%,51.5%,76.6%,35.3%,68.8%,-25.2% (active),66%,104%
CC(CN1CCN(CC(C)Nc2ccnc3cc(Cl)ccc23)CC1)Nc1ccnc2cc(Cl)ccc12 (centres undefined),-44.1% (active),-32.2% (active),6.74% (active),57.2%,3.26% (active),28.2%,-7.9% (active),9.67% (active),,-21.3% (active),10.8%,-45.4% (active),5.03% (active),10.6%,-83.2% (active),-5.03% (active),19.8%,
CN(C)N1C(=O)c2c(Cl)c(Cl)c(Cl)c(Cl)c2C1=O,87.5%,97%,105%,115%,111%,,122%,99%,101%,,129%,114%,108%,95.7%,101%,,113%,
O=C(NNC(=O)c1cccc(Cl)c1)c1ccccc1,85.8%,101%,106%,103%,103%,115%,115%,105%,111%,103%,111%,103%,106%,105%,107%,105%,111%,
CO[C@H](C(=O)[C@@H](O)[C@@H](C)O)[C@@H]1Cc2cc3cc(O[C@H]4C[C@@H](O[C@H]5C[C@@H](O)[C@H](O)C(C)O5)[C@H](O)C(C)O4)c(C)c(O)c3c(O)c2C(=O)[C@H]1O[C@H]1C[C@@H](O[C@H]2C[C@@H](O[C@H]3C[C@](C)(O)C(=O)C(C)O3)[C@@H](O)C(C)O2)[C@H](O)C(C)O1 (some centres undefined),8.44% (active),-21% (active),2.48% (active),13.1%,8.45% (active),12.2%,-12.5% (active),-13.8% (active),76%,-8.49% (active),-24.5% (active),-41.3% (active),8.29% (active),6.66% (active),4.55% (active),-9.52% (active),1.23% (active),
Brc1ccsc1Br,107%,103%,122%,106%,107%,103%,122%,129%,116%,95.4%,102%,113%,111%,103%,105%,105%,111%,
Cc1ccc(C(CN(C)C)C(=O)c2ccccc2)cc1 (centres undefined),-29.2% (active),-41% (active),14.5%,65.9%,33.2%,88.9%,-8.33% (active),83.5%,49.7%,33%,-4.79% (active),18.2%,-53.8% (active),-0.801% (active),-86.4% (active),101%,33.9%,
COc1cc(C2C(C#N)=C(N)Oc3cc4c(cc32)OCO4)cc2c1OCO2 (centres undefined),15.3%,31.4%,35.1%,41.3%,42.3%,33.3%,-39.7% (active),23%,11.2%,53.7%,34.8%,-50.6% (active),,16.6%,11%,14.7%,10.9%,
NS(=O)(=O)c1ccc(CCn2c(SCC(=O)N/N=C/c3ccccc3O)nc3ccccc3c2=O)cc1,19.9%,32.1%,36.9%,69.2%,,64.4%,23.8%,37.5%,92.3%,49.2%,53.9%,3.97% (active),26.1%,21.7%,16.9%,86.8%,34%,59.2%
C=CC(=O)N1CN(C(=O)C=C)CN(C(=O)C=C)C1,25.3%,84.6%,62.4%,109%,,56.8%,4.76% (active),71.8%,70.8%,33.6%,76.3%,81.2%,15.3%,39.6%,13.7%,101%,85.8%,99%
Cc1cc([N+](=O)[O-])c(C)cc1N,90.9%,96.5%,102%,116%,,96.9%,104%,107%,106%,111%,101%,110%,,90.9%,109%,102%,107%,111%
Cc1ccc(NC(=O)c2sc3nc4c(cc3c2N)C(=O)CCC4)cc1Cl,105%,105%,103%,101%,,106%,113%,113%,104%,105%,115%,99.2%,113%,102%,105%,103%,116%,114%
CN1C2CCC1/C(=C\c1ccc(Cl)cc1)C(=O)/C2=C/c1ccc(Cl)cc1,24.5%,20.2%,-27.1% (active),,63.5%,68.8%,46%,75.5%,43.7%,59.7%,70.6%,63.9%,57.5%,22.7%,17.4%,112%,54.3%,93.4%
CCCCCCCCOC(=O)C(C)OC(=O)OCCOCCOC(=O)OC(C)C(=O)OCCCCCCCC (centres undefined),104%,98.7%,105%,,117%,104%,98.6%,102%,101%,99.9%,107%,103%,106%,104%,102%,100%,104%,103%
COc1ccc(-c2cnc(-c3ccncc3-c3cccc(OC)c3)o2)cc1,10.2%,8.95% (active),26%,,37.6%,37.1%,-13.1% (active),53.3%,10.1%,37.2%,37.1%,4.88% (active),22.5%,16.4%,4.92% (active),17.3%,-28.6% (active),-5.44% (active)
COc1ccc(C(=O)OC2C(OC3C(O)COC(O[C@H]4C[C@H]5[C@@H]6CC=C7C[C@@H](O)CC[C@]7(C)[C@H]6CC[C@]5(C)[C@H]4[C@H](C)C(=O)CCC(C)C)C3OC(C)=O)OCC(O)C2O)cc1 (some centres undefined),-8.55% (active),-29.1% (active),19.3%,21.6%,,28.3%,53.4%,-29.3% (active),60.1%,2.99% (active),-8.64% (active),-47.4% (active),-57.3% (active),-30.8% (active),1.33% (active),52.9%,24.1%,-44.1% (active)
O/N=C/c1ccncc1,107%,94%,107%,116%,,114%,113%,107%,105%,97.3%,117%,100%,,97.3%,118%,102%,105%,100%
